Shh pathway inh: blocks Sonic Hedgehog signaling. Shh-LIGHT2 Gli-luciferase reporter, 30 h. inhibition, % (test concentration not listed). 2.1% of 22,000 active. AID 2313;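 active = mean inhibition across valid replicates above about 65%, limit read from the data; inconclusive = mean under the limit, yet half or more replicates past it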;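 also: pathway switched on by Shh-conditioned medium diluted 1 in 25 in low serum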
PD-1 reverse act: reversal of PD-1 mediated T-cell inhibition; primary human CD4 T cells, PD-L1 beads, CellTiter-Glo 96 h; activation, % (no concentration beside the values); 29,000 tested, under 10 active; AID 2316; call rule not given here;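 also: 0% = median vehicle wells and 100% = positive control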
NOMO-1 viab: STK33 inhibitor candidate reducing NOMO-1 cell viability. inhibition, % (test concentration not listed). NOMO-1 AML viability, CellTiter-Glo luminescence, 72 h. AID 2330. 7.5% of 37,000 active; in the data active = inhibition above about 80%; inconclusive = no clear call, values can overlap the other calls
MITF inhib: blocks MITF activity. inhibition, % (test concentration not listed). TRPM1 promoter luciferase, luminescence, 24 h. 0.28% of 37,000 active; in the data active = inhibition above about 85%; inconclusive = no clear call, values can overlap the other calls; inactive = below about 68%;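 also: human melanocyte line stably carrying TRPM1 promoter luciferase reporter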
An asterisk follows results filed as active; ? = inconclusive; / = no result shown; ! = a repeat was not active. The list is not random: actives were taken first. Their share in the collection is about 8.1%.

SMILES	Shh pathway inh	PD-1 reverse act	NOMO-1 viab	MITF inhib
N#C/C(=C\c1ccncc1)c1ccc(NC(N)=O)cc1	-11.7	-0.1	20.5	-66.1
C[C@@H]1CN([C@@H](C)CO)C(=O)c2cc(NC(=O)Cc3ccccc3)ccc2O[C@@H]1CN(C)Cc1ccc(C(=O)Nc2ccccc2N)cc1	/	-0.2	109.0*	4.1
Cc1ccc(N(C(C)C(=O)Nc2ccc(I)cc2C)S(C)(=O)=O)cc1C (stereo not given)	/	1.6	14.8	4.1
CS(=O)(=O)N(CC(=O)Nc1cccnc1)c1cccc(Br)c1	/	2.8	-10.5	-12.2
C[C@H](CO)N1C[C@H](C)[C@H](CN(C)Cc2ccc(Cl)c(Cl)c2)Oc2ccc(NS(=O)(=O)c3ccccc3)cc2CC1=O	17.5	-1.0	68.2	20.4
Cc1noc(C)c1S(=O)(=O)Nc1ccc2c(c1)CC(=O)N([C@@H](C)CO)C[C@H](C)[C@H](CN(C)Cc1ccc(C(F)(F)F)cc1)O2	18.1	-3.4	82.8*	8.1
CC(=O)Oc1ccc2c(c1)CCC1C2CC[C@@]2(C)C1CC[C@@H]2OC(C)=O (stereo not given in full)	66.8*	/	0.3	-7.8
C[C@@H]1CN([C@H](C)CO)C(=O)Cc2cc(NC(=O)CCCCCC(=O)Nc3ccccc3N)ccc2O[C@@H]1CN(C)Cc1ccc(Oc2ccccc2)cc1	/	-0.9	127.7*	13.4
O=C(CCN1C(=O)C2C3C=CC(C4CC34)C2C1=O)Oc1cccc2cccnc12 (stereo not given)	/	-14.8	121.2*	-1.7
Cc1c(C)c(C)c(CSc2ccccc2N)c(C)c1C	/	-2.3	91.5*	-24.4
C[C@@H]1CN([C@H](C)CO)C(=O)c2cc(NC(=O)NC3CCCCC3)ccc2O[C@H]1CN(C)Cc1ccc(-c2ccccc2)cc1	11.9	-4.1	?	-7.7
CCn1c(SCC(=O)Nc2c(Cl)cc(Cl)cc2Cl)nnc1-c1ccccc1F	/	-2.5	-9.8	-3.8
C[C@H]1CN([C@@H](C)CO)C(=O)c2cccc(NC(=O)CCCCCC(=O)Nc3ccccc3N)c2O[C@@H]1CN(C)Cc1ccc2c(c1)OCO2	/	1.1	121.4*	51.6
O=C(O)CCNC(=O)Nc1ccccc1	-11.6	0.2	8.7	-1.7
C[C@H](CO)N1C[C@H](C)[C@@H](CN(C)C(=O)Nc2ccccc2)Oc2c(NC(=O)c3nc4ccccc4s3)cccc2C1=O	?	-1.9	14.4	5.9
C[C@@H]1CN([C@@H](C)CO)C(=O)Cc2cc(NS(=O)(=O)c3cccs3)ccc2O[C@@H]1CN(C)Cc1ccc(Oc2ccccc2)cc1	39.4	-3.2	97.0*	25.6
CCC1SC2=NCN(c3ccccc3)CN2C1=O (stereo not given)	-47.9	0.7	101.1*	6.0
O=S(=O)(CCSc1ccccn1)c1nc2ccccc2s1	/	/	107.9*	13.5
C[C@@H]1CN([C@H](C)CO)C(=O)c2cc(NC(=O)Nc3ccc(C(F)(F)F)cc3)ccc2O[C@H]1CN(C)CC1CCCCC1	/	1.6	103.4*	-6.2
CCCCCCCCC/C=C/CCCCC(=O)C1C(=O)CCC(O)C1=O (stereo not given)	-7.8	-0.3	108.8*	29.5
Cc1ccc2nc(-c3ccc(NC(=O)CS(=O)(=O)Cc4ccccc4)cc3)sc2c1	/	2.0	10.3	-18.3
COc1cc2cc(C)nc(Cc3cccc4ccccc34)c2cc1OC	?	-1.8	85.8*	17.8
C[C@H]1CN([C@@H](C)CO)C(=O)c2cccc(NC(=O)Nc3ccc(F)cc3)c2O[C@H]1CN(C)Cc1ccc(Cl)c(Cl)c1	-6.1	-1.0	40.6	22.1
C[C@@H]1CN([C@H](C)CO)C(=O)c2cccc(NC(=O)NC3CCCCC3)c2O[C@@H]1CN(C)Cc1ccc(C(F)(F)F)cc1	-21.5	-0.8	29.1	-5.2
COC(=O)CC(O)(CCCC(C)(C)O)C(=O)O[C@@H]1C(OC)=C[C@]23CCCN2CCc2cc4c(cc2[C@@H]13)OCO4 (stereo not given in full)	103.7*	-15.3	98.8*	93.4*
SMILES	Shh pathway inh	PD-1 reverse act	NOMO-1 viab	MITF inhib
CC(C)NC(=O)Nc1ccc2c(c1)CC(=O)N([C@@H](C)CO)C[C@@H](C)[C@@H](CN(C)Cc1ccc(C(=O)Nc3ccccc3N)cc1)O2	/	-3.8	107.3*	1.7
CC(=O)C(C#N)C(=O)Nc1ccc(OC(F)(F)F)cc1 (stereo not given)	-17.3	5.0	41.2	23.0
c1ccc(-n2nnnc2CSc2ncn[nH]2)cc1	/	2.4	-3.7	-17.6
O=C1N(c2cccc(Cl)c2)C(=Nc2cccc(Cl)c2)SC12CC2	-19.4	-1.8	114.3*	11.9
C[C@@H]1CCCCO[C@@H](CN(C)Cc2ccc(C(=O)Nc3ccccc3N)cc2)[C@@H](C)CN([C@H](C)CO)C(=O)c2cc(NS(=O)(=O)c3ccc(F)cc3)ccc2O1	/	-0.6	140.8*	34.2
Cc1ccc(S(=O)(=O)N(C)C[C@@H]2Oc3ccc(NC(=O)Nc4ccc(C(F)(F)F)cc4)cc3C(=O)N([C@@H](C)CO)C[C@@H]2C)cc1	/	-0.9	83.1*	15.0
C[C@@H]1O[C@@H](O[C@H]2[C@H](O)[C@@H](O[C@@H]3O[C@H](CO)[C@@H](O)[C@H](O)[C@H]3O)[C@H](O[C@H]3CC[C@@]4(C)C(=CC[C@@H]5C4CC[C@@]4(C)C5C[C@@H]5O[C@]6(CC[C@@](C)(CO)O6)[C@@H](C)[C@@H]54)C3)O[C@@H]2CO)[C@H](O)[C@H](O)[C@H]1O (stereo not given in full)	-1.3	0.9	23.0	-1.2
O=C(COc1ccccc1[N+](=O)[O-])Nc1cccc(Cl)c1N1CCOCC1	/	-0.1	82.5*	55.2
Cc1ccc2c(CC(=O)NCc3ccco3)coc2c1C	/	-2.0	114.9*	10.0
Cc1ccc(CC(c2nc3ccccc3[nH]2)C(C)c2nc3ccccc3[nH]2)cc1 (stereo not given)	/	/	90.9*	63.1
Cc1cc(C(=O)Nc2cccc3c2O[C@H](CN(C)Cc2ccc(C(=O)Nc4ccccc4N)cc2)[C@H](C)CN([C@@H](C)CO)C3=O)n(C)n1	/	-3.6	128.0*	5.3
C/C=C(/C)C(=O)O[C@H]1C=C(C)C[C@H](OC(=O)c2ccc(O)cc2)C2[C@](O)(C(C)C)CC[C@@]21C (stereo not given in full)	10.2	-5.8	122.5*	41.8
C[C@H]1CN([C@@H](C)CO)C(=O)c2cc(NC(=O)Nc3cccc4ccccc34)ccc2O[C@H]1CN(C)Cc1ccc2c(c1)OCO2	22.9	-0.1	97.2*	-0.8
CCN(CC(N)=O)S(=O)(=O)c1ccc2ccccc2c1	/	1.9	-0.6	-15.6
C[C@H](CO)N1C[C@H](C)[C@@H](CN(C)Cc2ccc(Oc3ccccc3)cc2)Oc2c(NC(=O)Nc3ccc(C(F)(F)F)cc3)cccc2C1=O	6.1	/	96.9*	22.4
C[C@H](CO)N1C[C@H](C)[C@H](CN(C)C(=O)Nc2ccc(C(F)(F)F)cc2)Oc2c(NC(=O)CCCCCC(=O)Nc3ccccc3N)cccc2C1=O	/	-0.7	114.2*	22.4
C[C@H](CO)N1C[C@H](C)[C@H](CN(C)Cc2ccc(-c3ccccc3)cc2)Oc2c(NC(=O)c3nc4ccccc4s3)cccc2C1=O	-9.6	-2.0	?	-2.5
CCN(CC)C(=S)C(=O)Nc1cc(C(F)(F)F)cc(C(F)(F)F)c1	57.2	-1.9	109.5*	13.0
Cc1csc(NC(=O)CSc2nc(C34CC5CC(CC(C5)C3)C4)ccc2C#N)n1	74.7*	0.9	104.6*	63.3
CC(C)NC(=O)N(C)C[C@@H]1Oc2c(NC(=O)NC3CCCCC3)cccc2C(=O)N([C@H](C)CO)C[C@H]1C	-11.7	0.5	25.2	-4.0
COc1c(O[C@@H]2O[C@H](CO)[C@@H](O)[C@H](O)[C@H]2O)cc2oc(-c3ccc(O)cc3)cc(=O)c2c1O	-6.6	0.3	83.9*	-71.3

Assay outcomes deposited in PubChem BioAssay by Broad Institute.
